# Measurements taken from PubChem BioAssay AID1345082 (National Center for Advancing Translational Sciences (NCATS), 2018).
# Hit rate of the full screen: of about 94,000 compounds, about 4,000 (4.3%) were called active. Another 29% or so got no clear call; they are omitted. Shown is part of a subset that was picked to be rich in actives. A number with no mark means an inactive call. Calls come from the whole dose curve; as a rule, active = well fitted inhibition curve with a large enough effect; inconclusive = small, poorly fitted or top-dose-only effect; inactive = no such curve, though single readings can be large or run the other way.
# Experiment: Cytotoxic Profiling in NIH 3T3 Cell Line of Diverse Libraries Using Quantitative High-Throughput Screening; note: nearly all actives have a fitted effect of over 55% in size
# Conditions: NIH 3T3 viability, CellTiter-Glo ATP luminescence, 48-72 h; series mostly up to 96.7 µM; activity change, negative = cytotoxicity: at the top concentration
# How it was run: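 Mouse fibroblast NIH 3T3 cells, 400 per well, received compound via pintool and were incubated for 48 or 72 hr prior to CellTiter-Glo ATP luminescence measurement.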
# % is set by controls: 0 for no effect and ±100 for the full control effect; potency is the fitted concentration of half-maximal effect.
SMILES,"activity change, negative = cytotoxicity",Potency,outcome
CC1=C[C@@H](CNC(=O)NC(C)C)[C@H](C(C)C)C[C@H]1Cc1nnc(-c2ccncc2)o1,,56.2 µM (active),
CCn1nc(CNC(=O)C2CCC(=O)N(C3CCCC3)C2)c2ccccc21 (stereo not drawn),-3.82%,,
CCC(=O)N1Cc2ccccc2CC2(CCN(Cc3ccc(OC)cc3)C2)C1 (stereo not drawn),-13.7%,,
CCn1c(C2CCCN(C(=O)c3ccc(C(C)(C)C)cc3)C2)nn(C)c1=O (stereo not drawn),-23.2%,,
Cc1ccc(CNC(=O)[C@@H]2COCC(=O)N2Cc2ccc(F)cc2)cc1,-23.1%,,
CC(C)CN1CCOC[C@H](Oc2ccc(S(C)(=O)=O)cc2)C1,-3.34% [at 138 µM],,
O=C(NCCn1cnc2ccccc2c1=O)C1CC(=O)N(c2n[nH]c3ccccc23)C1 (stereo not drawn),-4.68%,,
CC(C)CCNC(=O)c1cnc2c(c1)N(Cc1ccccc1)CCC2,,79.4 µM (active),
CC(C)NC(=O)N1CCN(CCCn2nc3n(c2=O)CCCC3)CC1,,,inactive
CCOc1ccc(C(=O)N2C[C@@H](CO)[C@H](c3ccncc3)C2)cc1,-12.1%,,
CS(=O)(=O)N1C[C@H]2CCN(C(=O)c3ccc(=O)[nH]c3)C[C@H]21,-12.6%,,
COc1ccc2[nH]cc(CCNC(=O)CC3=C4CCCCC4N(C)C3=O)c2c1 (stereo not drawn),-14.7%,,
Cc1cc(C)cc(C(=O)NC2CCN(c3cnn(C)c(=O)c3)CC2)c1,,39.8 µM (active),
COc1ccc(C(=O)N2CCCN(C(=O)C3CC3)C(c3ccccc3)CC(=O)NCC2)cn1 (stereo not drawn),-7.53%,,
COc1ccc(-n2nc(C)c([C@H]3C=C[C@@H](OC(=O)Nc4cccc(F)c4)C3)c2C)cc1,,28.2 µM (active),
CC(=O)c1cccc(NC(=O)Cn2c(-c3ccc(Cl)cc3)nc(C)cc2=O)c1,-23.6%,,
Cn1ncc2c(C(=O)NCc3ccc(F)cc3)cc(-c3cccc(C(F)(F)F)c3)nc21,-9.27%,,
CC(C)(C)c1ccc(C(=O)N2C[C@@H](CO)[C@H](c3ccccn3)C2)cc1,-21%,,
Cc1ccc(Nc2ccnc(N3CCCC3C(=O)N3CCC(Cc4ccccc4)CC3)n2)cc1 (stereo not drawn),,20 µM (active),
O=C(c1ccccc1F)N1CCC(c2nc(C3CCOCC3)no2)CC1,-23.9%,,
COc1ccccc1-c1onc(C)c1C(=O)NCCC(c1ccccc1)c1ccccc1,,31.6 µM (active),
CCn1cc(CN2CCCCCNC(=O)[C@@H]3CCC[C@@H]32)cn1,-2.66%,,
O=C1C(N2CCN(S(=O)(=O)c3ccccc3)CC2)CCN1CCc1ccccc1 (stereo not drawn),-29.8%,,
O=C(c1cccnc1)N1CCC2(CCCN(C3CCOCC3)C2=O)C1 (stereo not drawn),4.79%,,

SMILES,"activity change, negative = cytotoxicity",Potency,outcome
Cc1nc(C(C)C)ncc1C(=O)N1CCN(C)C2(CCNC(=O)CC2)C1 (stereo not drawn),3.15%,,
CCCCC(=O)N1CCC(OC2CCN(S(C)(=O)=O)CC2)CC1,-18.1%,,
Cc1ccc(-c2ccc3nnc(CNC(=O)c4ccncc4)n3n2)cc1C,-13%,,
O=C(NCc1ccc2c(c1)OCO2)C1CCCN(Cc2cccc(-c3cccs3)c2)C1 (stereo not drawn),,31.6 µM (active),
COc1ccccc1Nc1ccnc(N2CCC(N[S+](=O)([O-])c3cccs3)CC2)n1,,31.6 µM (active),
CCc1cc(C(=O)N2CCC(Oc3ccccc3)(C(=O)O)CC2)cs1,1.22%,,
CC(=O)N1CCCC1C(=O)N1CCC(c2ccccc2)CC1 (stereo not drawn),2.07% [at 138 µM],,
COc1cc(F)ccc1-c1ccc(COc2ccc3c(cnn3CCC(=O)O)c2)cc1,-21.2% [at 138 µM],,
COC(=O)C1CCN(C(=O)CC[C@H]2CNC(=O)[C@@H]3[C@@H](CCN3Cc3cccs3)N2C)CC1,,,inactive
O=c1c2c(n(Cc3ccccc3)n1-c1ccccc1)CN(Cc1ccn[nH]1)CC2,,89.1 µM (active),
CCn1ccnc1CN(C)C1CCCN(CCc2ccccc2)C1 (stereo not drawn),-15.6%,,
O=C(Nc1cccc(Cl)c1)c1cnc2c(c1)N(C(=O)CCc1ccccc1)CCC2,-20% [at 138 µM],,
COc1ccc2nc(C[C@@H]3C[C@@H](C(C)C)[C@H](CNC(=O)CC(C)(C)CC(=O)O)C=C3C)[nH]c2c1,-22.3%,,
CCOc1cc(C(=O)N2CCCN(c3cc(-c4ccccc4)[nH]n3)CC2)cc(OCC)c1OCC,,,inactive
N#Cc1cccc(NC(=O)O[C@@H]2CO[C@H]3[C@@H]2OC[C@@H]3Nc2nccc(-c3ccccc3)n2)c1,,35.5 µM (active),
O=c1[nH]c(N2CCOCC2)nc2c1CCN(Cc1cccc(F)c1)CC2,4.36%,,
O=C([C@@H]1C[C@H](F)CN1C(=O)Cc1ccccc1Cl)N1CCCCC1,-1.58%,,
Cc1cccc(S(=O)(=O)N2CCC(n3cnnc3C(C)C)CC2)c1,-17.6%,,
COCC1CN(C(C)=O)CC12CCN(Cc1cccc(C#N)c1)CC2 (stereo not drawn),-2.07%,,
Cc1ccc(C(=O)N2C[C@@H](CO)[C@H](c3ccncc3)C2)c(C)c1,-15%,,
Cc1cccc(C)c1NC(=O)CN1C(=O)NC(c2ccc(Cl)cc2)C2=C1COC2=O (stereo not drawn),-22.8%,,
COc1ccc(C(=O)NCc2nnc3ccc(-c4ccc(C)cc4)nn23)cc1F,-24.2%,,
Cc1nn(-c2ccccc2)c2c1C(C(C)C)N(C1CN(C(=O)c3ccc(Cl)nc3)C1)C2=O (stereo not drawn),2.41%,,
Cc1cc(C(=O)N2CCCC(Cc3noc(-c4cccnc4)n3)C2)nn1C (stereo not drawn),-1.02%,,
